“And” between values parts separate entries of the source, which are not always exact repeats. Equal values may be shown once. Results filed as inconclusive are left out. The source made the active and inactive calls. Unless noted, calls come from the whole dose curve; as a rule, active = well fitted curve in the direction sought with a large enough effect; inconclusive = small, poorly fitted or top-dose-only effect, or another doubt; inactive = no such curve, though single readings can be large; an effect the other way counts as inactive or inconclusive.
What was measured:
UISO = assay: qHTS assay to identify novel small-molecules to repurpose for Merkel cell carcinoma treatment (AID 1296009); conditions: MCC and control cell lines, CellTiter-Glo viability, 72 h; series mostly up to 46 µM; note: nearly all actives have a fitted effect of over 60% in size; note: potency is the fitted concentration of half-maximal effect
Method in brief: (§1)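 qHTS format: cells treated with library compounds in DMSO across 8 (NPC) or 11 (MIPE) concentrations. Readout after 72 hr at 37 degree celsius was CellTiter-Glo luminescence.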

WaGa = assay: as above; conditions: MCC and control cell lines, CellTiter-Glo viability, 72 h; series mostly up to 46 µM
Method in brief: as §1

C33A = assay: Primary qHTS to identify gynecologic anti-cancer compounds using libraries of approved drugs and bioactive compounds (AID 1345084); conditions: Gynecologic cancer cell panel viability, ATPlite luminescence, 48 h; series mostly up to 57.5 µM; note: nearly all actives have a fitted effect of over 55% in size; note: potency is the fitted concentration of half-maximal effect
Method in brief: (§2)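 Five-concentration response, 48 h; readout is ATP-driven luciferase luminescence.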

CASKI = assay: as above; conditions: Gynecologic cancer cell panel viability, ATPlite luminescence, 48 h; series mostly up to 57.5 µM
Method in brief: as §2

Es-2 = assay: as above; conditions: Gynecologic cancer cell panel viability, ATPlite luminescence, 48 h; series mostly up to 57.5 µM
Method in brief: as §2

HeLa = assay: as above; conditions: Gynecologic cancer cell panel viability, ATPlite luminescence, 48 h; series mostly up to 57.5 µM
Method in brief: as §2

Hek293T = assay: as above; conditions: Gynecologic cancer cell panel viability, ATPlite luminescence, 48 h, control line for the selectivity index; series mostly up to 57.5 µM
Method in brief: as §2

JEG-3 = assay: as above; conditions: Gynecologic cancer cell panel viability, ATPlite luminescence, 48 h; series mostly up to 57.5 µM
Method in brief: as §2

OV90 = assay: as above; conditions: Gynecologic cancer cell panel viability, ATPlite luminescence, 48 h; series mostly up to 57.5 µM
Method in brief: as §2

PA-1 = assay: as above; conditions: Gynecologic cancer cell panel viability, ATPlite luminescence, 48 h; series mostly up to 57.5 µM
Method in brief: as §2

SKOV3 = assay: as above; conditions: Gynecologic cancer cell panel viability, ATPlite luminescence, 48 h; series mostly up to 57.5 µM
Method in brief: as §2

Tov-21-G = assay: as above; conditions: Gynecologic cancer cell panel viability, ATPlite luminescence, 48 h; series mostly up to 57.5 µM
Method in brief: as §2

Tov112D = assay: as above; conditions: Gynecologic cancer cell panel viability, ATPlite luminescence, 48 h; series mostly up to 57.5 µM
Method in brief: as §2

[1] = Drug repurposing screens with cells derived from glioblastoma tumor samples (AID 1345199); conditions: GBM patient neurospheres viability, ATP luminescence, 48 h; note: % is set by controls: 0 for no effect and ±100 for the full control effect; nearly all actives have a fitted effect of over 40% in size
Method in brief: (§3)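 Four patient lines of CD133+ GBM neurospheres were screened at several concentrations; hits were retested in those lines plus three slower-growing GBM lines, using 48-hour treatment and ATP-based viability.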

CAOV3 = assay: Primary qHTS to identify gynecologic anti-cancer compounds using libraries of approved drugs and bioactive compounds (AID 1345084); conditions: Gynecologic cancer cell panel viability, ATPlite luminescence, 48 h; series mostly up to 57.5 µM; note: nearly all actives have a fitted effect of over 55% in size; note: potency is the fitted concentration of half-maximal effect
Method in brief: as §2

astro = assay: Drug repurposing screens with cells derived from glioblastoma tumor samples (AID 1345199); conditions: viability, ATP luminescence, 48 h; series mostly up to 45.9 µM; note: % is set by controls: 0 for no effect and ±100 for the full control effect; nearly all actives have a fitted effect of over 40% in size
Method in brief: as §3

[2] = target: Nuclear receptor subfamily 1 group I member 2 (Rattus norvegicus) (UniProt Q9R1A7); assay: qHTS assay for small molecule activators of the rat pregnane X receptor (rPXR) signaling pathway (AID 651751; call rule not given here; note: 0% is about no effect); conditions: rPXR reporter cells, luciferase (One-Glo), 24 h
Sequence of Nuclear receptor subfamily 1 group I member 2 (Rattus norvegicus) (Q9R1A7 whole entry, looked up): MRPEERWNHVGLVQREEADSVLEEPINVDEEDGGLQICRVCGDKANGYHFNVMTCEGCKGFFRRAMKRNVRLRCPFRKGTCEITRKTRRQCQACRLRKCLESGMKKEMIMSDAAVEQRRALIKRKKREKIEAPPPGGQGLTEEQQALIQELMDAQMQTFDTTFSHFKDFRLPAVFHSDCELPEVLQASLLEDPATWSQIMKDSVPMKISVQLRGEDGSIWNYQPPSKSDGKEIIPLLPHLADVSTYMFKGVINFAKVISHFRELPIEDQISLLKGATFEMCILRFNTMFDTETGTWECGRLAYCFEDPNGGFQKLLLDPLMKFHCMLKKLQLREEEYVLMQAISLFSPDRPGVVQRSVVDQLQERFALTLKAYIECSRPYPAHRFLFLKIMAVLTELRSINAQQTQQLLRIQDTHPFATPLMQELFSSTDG

[3] = qHTS assay for small molecule activators of the human pregnane X receptor (PXR) signaling pathway (AID 720659; call rule not given here; note: 0% is about no effect)
[4] = at 45.9 µM (top of the series), tumour line B
[5] = at 45.9 µM (top of the series), tumour line D
[6] = at 46 µM (top of the series), tumour line A
[7] = at 46.1 µM (top of the series), tumour line C

C[C@@H](O)[C@H]1C(=O)N2C(C(=O)O)=C(S[C@@H]3CN[C@H](C(=O)N(C)C)C3)[C@H](C)[C@H]12
inactive: Potency (UISO) | Potency (WaGa) | Potency (C33A) | Potency (CASKI) | Potency (Es-2) | Potency (HeLa) | Potency (Hek293T) | Potency (JEG-3) | Potency (OV90) | Potency (PA-1) | Potency (SKOV3) | Potency (Tov-21-G) | Potency (Tov112D) | activity, negative = cell killing [1, 4] -4.52% | activity, negative = cell killing [1, 5] 4.08% | activity, negative = cell killing [1, 6] -23.7% | activity, negative = cell killing [1, 7] -22.4%

CC(=O)c1ccc(S(=O)(=O)NC(=O)NC2CCCCC2)cc1
inactive: Potency (UISO) | Potency (WaGa) | Potency (C33A) | Potency (CAOV3) | Potency (CASKI) | Potency (Es-2) | Potency (HeLa) | Potency (Hek293T) | Potency (JEG-3) | Potency (OV90) | Potency (PA-1) | Potency (SKOV3) | Potency (Tov-21-G) | Potency (Tov112D) | activity, negative = cell killing [1, 4] -1.16% | activity, negative = cell killing [1, 5] 0.333% | activity, negative = cell killing [1, 6] -21.5% | activity, negative = cell killing [1, 7] -21% | Potency (astro) | max response [2] -0.823% and -0.02% | outcome [3]

Cc1ccccc1C(C(=O)NC1CCCCC1)N(C(=O)Cn1ccnc1C)c1cccc(F)c1 (stereo not given)
inactive: Potency (UISO) | Potency (WaGa) | Potency (C33A) | Potency (CAOV3) | Potency (CASKI) | Potency (Es-2) | Potency (HeLa) | Potency (Hek293T) | Potency (JEG-3) | Potency (OV90) | Potency (PA-1) | Potency (SKOV3) | Potency (Tov-21-G) | Potency (Tov112D)

NC(=O)c1cnc(-c2ccc(C3(N)CCC3)cc2)c(-c2ccccc2)c1
inactive: Potency (UISO) | Potency (WaGa) | Potency (Es-2) | Potency (HeLa) | Potency (Hek293T) | Potency (JEG-3) | Potency (Tov112D)
active: Potency (SKOV3) 28.2 µM

Cc1cccc(Nc2nc(-c3ccncc3)cs2)c1
active: Potency (UISO) 0.935 µM
inactive: Potency (WaGa) | Potency (C33A) | Potency (CAOV3) | Potency (Es-2) | Potency (HeLa) | Potency (Tov-21-G)

O=C(NCCN1CCOCC1)c1ccc(Cl)cc1
inactive: Potency (UISO) | Potency (WaGa) | Potency (C33A) | Potency (CASKI) | Potency (Es-2) | Potency (HeLa) | Potency (Hek293T) | Potency (JEG-3) | Potency (OV90) | Potency (PA-1) | Potency (SKOV3) | Potency (Tov-21-G) | Potency (Tov112D) | activity, negative = cell killing [1, 4] -9.41% and -9.63% | activity, negative = cell killing [1, 5] -2.14% and -10.5% | activity, negative = cell killing [1, 7] -17.8% and -11.9%

CC(=O)CCCCn1c(=O)c2c(ncn2C)n(C)c1=O
inactive: Potency (UISO) | Potency (WaGa) | Potency (C33A) | Potency (CASKI) | Potency (Es-2) | Potency (HeLa) | Potency (Hek293T) | Potency (JEG-3) | Potency (OV90) | Potency (PA-1) | Potency (SKOV3) | Potency (Tov-21-G) | Potency (Tov112D) | activity, negative = cell killing ([1]; at 20 µM (top of the series), tumour line C) -6.47% | activity, negative = cell killing ([1]; at 21.2 µM (top of the series), tumour line B) 0.116% | activity, negative = cell killing ([1]; at 21.2 µM (top of the series), tumour line D) 1.87% | activity, negative = cell killing ([1]; at 21.3 µM (top of the series), tumour line A) -23.5%

CC1=C(/C=C/C(C)=C/C=C/C(C)=C/C(=O)Nc2ccc(O)cc2)C(C)(C)CCC1
active: Potency (UISO) 9.44 µM | Potency (WaGa) 23.7 µM | Potency (C33A) 7.94 µM | Potency (Hek293T) 20 µM | Potency (OV90) 31.6 µM | Potency (PA-1) 4.47 µM | Potency (Tov-21-G) 20 µM
inactive: outcome [3]

COc1ncc(-c2ccc3nccc(-c4ccnnc4)c3c2)cc1NS(=O)(=O)c1ccc(F)cc1F
active: Potency (UISO) 0.0235 µM | Potency (WaGa) 0.526 µM | Potency (HeLa) 0.631 µM | Potency (Hek293T) 0.1 µM | Potency (JEG-3) 25.1 µM | Potency (OV90) 3.55 µM | Potency (PA-1) 0.355 µM | Potency (Tov-21-G) 12.6 µM

COc1cc2nc(-c3ccc(N4CCN(C)CC4)cc3)nc(NCCN3CCOCC3)c2cc1OC
inactive: Potency (C33A) | Potency (Es-2) | Potency (HeLa) | Potency (Hek293T) | Potency (JEG-3) | Potency (Tov112D)
active: Potency (UISO) 0.118 µM | Potency (WaGa) 0.118 µM | Potency (PA-1) 15.8 µM

CC1(C)CCC(CN2CCN(c3ccc(C(=O)NS(=O)(=O)c4ccc(NCC5CCOCC5)c([N+](=O)[O-])c4)c(Oc4cnc5[nH]ccc5c4)c3)CC2)=C(c2ccc(Cl)cc2)C1
inactive: Potency (UISO) | Potency (WaGa) | Potency (C33A) | Potency (CASKI) | Potency (Es-2) | Potency (HeLa) | Potency (Hek293T) | Potency (OV90) | Potency (PA-1) | Potency (SKOV3) | Potency (Tov-21-G) | Potency (Tov112D)

O=C(CCN1CCN(C(=O)OCc2cc(Cl)cc(Cl)c2)CC1)c1ccc2[nH]c(=O)oc2c1
inactive: Potency (UISO) | Potency (WaGa) | Potency (C33A) | Potency (CAOV3) | Potency (CASKI) | Potency (Es-2) | Potency (HeLa) | Potency (Hek293T) | Potency (JEG-3) | Potency (OV90) | Potency (PA-1) | Potency (SKOV3) | Potency (Tov-21-G) | Potency (Tov112D)

O=C(O)Cc1cccc2ccccc12
inactive: Potency (UISO) | Potency (WaGa) | Potency (C33A) | Potency (CAOV3) | Potency (CASKI) | Potency (Es-2) | Potency (HeLa) | Potency (Hek293T) | Potency (JEG-3) | Potency (OV90) | Potency (PA-1) | Potency (SKOV3) | Potency (Tov-21-G) | Potency (Tov112D) | activity, negative = cell killing [1, 4] -11.6% | activity, negative = cell killing [1, 5] 18.7% | activity, negative = cell killing [1, 6] -19.6% | activity, negative = cell killing [1, 7] -6.29% | activity, negative = cell killing ([1]; at 91.6 µM (top of the series), tumour line A) -29.8% | activity, negative = cell killing ([1]; at 91.6 µM (top of the series), tumour line B) 9.54% | activity, negative = cell killing ([1]; at 91.6 µM (top of the series), tumour line D) -15.1% | activity, negative = cell killing ([1]; at 99.2 µM (top of the series), tumour line C) 10.5% | max response [2] -1.12% and -1.15% | outcome [3]
